Measurements published in paper PMC4336329 (PLoS ONE, 2015).
The whole screen tested about 310,000 compounds, of which about 14,000 (4.5%) showed an effect of 50% or more. Effects have a minus sign here. The full list was thinned out, with strong results kept by preference.

Molecular target: human ether-à-go-go-related gene (hERG) potassium channel (human, UniProt Q12809)
Assay: primary screen, population patch clamp on CHO cells stably expressing hERG; higher = less effect of the substance
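Also: peak tail current of the secondary pulse compared with the same well before compound.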

human ether-à-go-go-related gene (hERG) potassium channel, sequence (Q12809 whole entry, looked up): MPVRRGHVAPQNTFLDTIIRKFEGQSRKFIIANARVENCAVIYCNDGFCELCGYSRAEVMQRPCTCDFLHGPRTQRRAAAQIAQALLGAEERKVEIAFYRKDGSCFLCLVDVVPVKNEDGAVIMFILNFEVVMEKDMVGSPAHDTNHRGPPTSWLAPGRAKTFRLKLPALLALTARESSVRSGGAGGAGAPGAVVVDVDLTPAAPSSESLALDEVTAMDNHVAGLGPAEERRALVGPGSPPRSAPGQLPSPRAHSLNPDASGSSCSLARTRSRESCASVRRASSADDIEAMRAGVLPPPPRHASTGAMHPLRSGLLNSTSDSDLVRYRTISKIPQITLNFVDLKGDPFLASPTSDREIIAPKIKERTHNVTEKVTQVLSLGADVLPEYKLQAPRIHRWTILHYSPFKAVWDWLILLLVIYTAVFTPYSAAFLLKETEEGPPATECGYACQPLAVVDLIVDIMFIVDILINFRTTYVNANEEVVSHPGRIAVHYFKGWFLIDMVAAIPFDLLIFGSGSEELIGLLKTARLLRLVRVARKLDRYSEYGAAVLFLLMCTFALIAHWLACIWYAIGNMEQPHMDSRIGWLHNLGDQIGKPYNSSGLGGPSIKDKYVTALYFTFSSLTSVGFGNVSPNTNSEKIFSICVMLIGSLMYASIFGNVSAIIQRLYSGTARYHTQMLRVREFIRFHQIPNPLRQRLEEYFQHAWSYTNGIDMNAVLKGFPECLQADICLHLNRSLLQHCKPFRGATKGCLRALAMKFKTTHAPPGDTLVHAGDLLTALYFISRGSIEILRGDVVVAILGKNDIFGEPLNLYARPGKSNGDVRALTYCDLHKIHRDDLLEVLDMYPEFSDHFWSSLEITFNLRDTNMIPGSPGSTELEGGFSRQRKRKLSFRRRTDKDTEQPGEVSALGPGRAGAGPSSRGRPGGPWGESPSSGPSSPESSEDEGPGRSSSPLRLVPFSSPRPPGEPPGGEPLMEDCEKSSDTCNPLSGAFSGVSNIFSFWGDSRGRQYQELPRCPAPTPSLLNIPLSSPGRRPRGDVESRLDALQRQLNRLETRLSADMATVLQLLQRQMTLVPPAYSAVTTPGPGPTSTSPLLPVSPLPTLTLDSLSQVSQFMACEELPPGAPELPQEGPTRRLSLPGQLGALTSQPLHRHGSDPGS

Structure (SMILES) | hERG current change (%, negative = inhibition) at 10uM [%]
O=C(NCCc1cccc(Cl)c1)C1CCC(=O)N(Cc2ccc(Cl)cc2)C1 (centres unmarked) | -52.3
O=C(Nc1nccs1)c1cccc(NC(=O)C(F)(F)F)c1 | -5.07
COc1ccc(NC(=O)CN(C)C(=O)c2cn(-c3ccccc3)nc2-c2ccc(OC)cc2)cc1 | -7.66
COc1ccc(CN2CCCC(C(=O)Nc3cccc(-n4cccn4)c3)C2)c(F)c1 (centres unmarked) | -30.3
Cc1nnc(NC(=O)CN2CCN(Cc3c(Cl)cccc3Cl)CC2)s1 | 9.97
CCc1c(C)nc2ncnn2c1N1CCC(C(=O)Nc2cccc(C(C)=O)c2)CC1 | -22.6
CCN(CC(=O)Nc1ccccc1OC)C(=O)C1CCCC1 | 0.547
Fc1ccc(COc2ccccc2-c2ccnc3ncnn23)cc1 | -6.51
O=C1CCc2cc(OCCCCc3nnnn3C3CCCCC3)ccc2N1 | -64.1
CCn1c(SCC(=O)Nc2nccs2)nnc1-c1ccco1 | -10.7
Cc1cc(=O)[nH]c(N/N=C/c2sccc2C)n1 | -1.84
Nc1nc(SCc2nc3scc(-c4cccs4)c3c(=O)[nH]2)n[nH]1 | 18.9
COc1ccc2c(c1)NC(c1ccc(N(C)C)cc1)c1cccn1-2 (centres unmarked) | 12.5
Cc1cc(NCC2CCCO2)n2c(nc3ccccc32)c1C#N (centres unmarked) | -21.2
Cc1ccccc1C(=O)c1cccn1CC(=O)NCCCN1CCc2ccccc2C1 | -78.6
Cn1c(C(=O)NCCN2CCc3ccccc3C2)cc2c(=O)n(C)c3ccccc3c21 | -11.8
Cc1cccc2sc(N(CCN3CCOCC3)C(=O)CCS(=O)(=O)c3ccccc3)nc12.Cl | -13.3
CCOc1ccccc1-n1c(SCC(=O)Nc2nccs2)nnc1-c1ccoc1C | -5.08
CCc1cc(=O)oc2c(C)c(OCC(=O)N3C[C@H]4C[C@@H](C3)c3cccc(=O)n3C4)ccc12 | 5.08

Structure (SMILES) | hERG current change (%, negative = inhibition) at 10uM [%]
O=C(c1cccc(OC2CCN(Cc3cccc(OCCO)c3)CC2)c1)N1CCCC1 | -2.71
COC(=O)c1[nH]c(C)c(/C(O)=C2\C(=O)C(=O)N(CCN(C)C)C2c2cccs2)c1C (centres unmarked) | 16.9
CCn1c(SCC(=O)C(C)(C)C)nnc1-c1cccnc1 | -0.363
COc1ccc(OC)c(/C=C/C(=O)OCC(=O)Nc2nnc(-c3ccccc3)o2)c1 | -3.14
C=CCn1c(=O)/c(=C/c2ccc(F)cc2)s/c1=C(\C#N)c1nnc2n1CCCCC2 | -59.9
O=C(Nc1ccccc1C(=O)N1CCCCC1)c1ccccc1C(F)(F)F | 27.6
COc1ccc(NC(=O)CN2C(=O)NC(c3ccccc3)(c3ccccc3)C2=O)cc1 | -55
CCOc1ccc2nc(N3CCC(C(=O)N4CCN(C(=O)c5ccco5)CC4)CC3)sc2c1 | -81.7
Cc1ccc(-n2c(-c3ccccc3)n[nH]c2=S)c(C)c1 | 7.9
CCOC(=O)N1CCN(C(=O)c2cc(COc3cccc(C(C)=O)c3)on2)CC1 | 1.62
O=C(CN1CCN(c2ccccn2)CC1)Nc1ccc(OCc2ccccc2)cc1 | -45.3
COc1ccc(NC(=O)Nc2nnc(-c3ccccc3SCc3ccccc3)s2)cc1 | 13.6
NNc1nc2cc3c(cc2s1)OCCO3 | 14.1
Cc1cc(OC(=O)c2ccc(S(=O)(=O)N(C)C)cc2)c([N+](=O)[O-])c(=O)[nH]1 | 10.6
CCOC(=O)c1nc2nc(C)c(Cl)c(=O)n2[nH]1 | 0.341
CC(=O)CCc1ccc(Oc2nc(-c3cccnc3)nc3ccccc23)cc1 | 5.75
CCOC(=O)N1CCC(NC(=O)c2ccc(Cl)cc2)CC1 | -14.5
CCC(Sc1nc(-c2ccccc2)c(C#N)c(=O)[nH]1)C(=O)Nc1nnc(C)s1 (centres unmarked) | 1.73
Cc1cc(=O)oc2c3c(cc(OCC(=O)NCC(=O)O)c12)OC(C)(C)CC3 | 19

Structure (SMILES) | hERG current change (%, negative = inhibition) at 10uM [%]
CC(CC(=O)N1CCN(S(=O)(=O)c2ccc([N+](=O)[O-])cc2)CC1)c1ccccc1 (centres unmarked) | -67.8
Cc1cc(C)n2nc(SCC(=O)N/N=C/c3ccccn3)nc2n1 | 3.74
O=C(Nc1ccc(N2CCOCC2)c(Cl)c1)c1ccc(F)cc1 | -3.11
CC(NCc1ccc(Cl)c(Cl)c1)C(O)c1ccccc1.Cl (centres unmarked) | -0.311
O=C(Cn1nnc(-c2ccccc2)n1)NNC(=O)c1cccc([N+](=O)[O-])c1 | 26.3
CCCCCc1ccc(OCCCC[n+]2ccc(C)cc2)c(CCCCC)c1.[Cl-] | -77
Fc1cccc(C2CCCCN2Cc2nc(C3CC3)no2)c1 (centres unmarked) | 13.3
CCOC(=O)c1c(OCCO)nn(-c2ccc(Cl)cc2)c1N | -51.8
CCOc1ccc(C(=O)O/N=C(\N)c2ccc([N+](=O)[O-])cc2)cc1OCC | -6.93
CCCCOCCCNC(=O)N[C@H](C(=O)OC)C(C)C | 10.7
O=C(NC(Cc1ccccc1)C(=O)O)/C(=C/c1ccc([N+](=O)[O-])cc1)NC(=O)c1ccc(Br)o1 (centres unmarked) | 11.5
COc1ccc(S(=O)(=O)N2CCN(CC(=O)Nc3cc(OC)cc(OC)c3)CC2)cc1 | -0.404
O=C(CSc1ccc2nnc(-c3ccccn3)n2n1)Nc1ccccc1F | -14.7
COc1ccc(-n2c(CSc3nc(C)cc(C)n3)nnc2SCC(=O)Nc2nccs2)cc1 | -13.2
CC1CSc2nnc(CCc3ccccc3)n21 (centres unmarked) | 8.26
Cc1oc(-c2ccc(Cl)cc2)nc1CN1CCC(C(=O)N2CCN(Cc3ccccc3)CC2)CC1 | -69.1
CCCc1n[nH]c(=O)c2c1nnn2Cc1ccccc1 | 4.86
O=C(NCCN1CCCC1)c1ccc(CS(=O)(=O)c2c(Cl)cccc2Cl)o1 | -45.5
